From PubChem
An excerpt weighted towards active compounds, which were near 8.3% of everything screened.
Marburg entry inh – inhibitors of Marburg virus binding or cell entry; 300,000 tested, 1.8% active; Marburg virus pseudotyped entry inhibition, cell reporter; Potency, µM (doses to about 37.8 µM), usual class: inhibitors; calls by dose curve; tested in HEK293 cells
HCV inhibitor – HCV inhibition; Huh7.5.1 HCVcc-Cre infection, luciferase reporter, 44 h; 340,000 tested, 3.4% active; Potency, µM (top dose mostly 41.8 µM), most hits filed as inhibitors; AID 651820
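Antiviral activity was scored by luciferase reporter output from cells infected with HCVcc-Cre (~0.5 moi) in presence of compound, 44 h infection period, cells seeded 1,000/well 4 h prior.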
HCMV inh – human cytomegalovirus inhibition. HFF cells, HCMV-luciferase reporter, 72 h; hits give low values. activity change, negative = inhibition, % at 57.5 µM. 410,000 tested, 4.5% active; in the data active = activity change below about -60%; inconclusive = no clear call, values can overlap the other calls; inactive = above about -39%
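Luciferase read-out from HCMV-luciferase-infected HFFs (MOI 1 PFU/cell) 72 h post infection at 37C; compounds added after 16 h cell attachment; activity normalized between buffer-only basal and Salinomycin (10uM) inhibitor controls.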
LASV entry inh – inhibitors of Lassa virus binding or cell entry; Lassa virus pseudotype entry inhibition, cell reporter; 300,000 tested, 1.2% active; Potency, µM (doses to about 37.9 µM), actives largely listed as inhibitors; calls by dose curve; tested in HEK293 cells; note: nearly all actives have a fitted effect of over 50% in size
Giardia FBPA inh – blocks Giardia fructose-bisphosphate aldolase activity | Potency, µM (titrated, usually from 59.6 µM), usual class: inhibitors | A8B2U2 | purified Giardia FBPA | AID 2451 | 290,000 tested, 0.71% active; note: nearly all actives have a fitted effect of over 55% in size
Target sequence (A8B2U2 whole entry, looked up): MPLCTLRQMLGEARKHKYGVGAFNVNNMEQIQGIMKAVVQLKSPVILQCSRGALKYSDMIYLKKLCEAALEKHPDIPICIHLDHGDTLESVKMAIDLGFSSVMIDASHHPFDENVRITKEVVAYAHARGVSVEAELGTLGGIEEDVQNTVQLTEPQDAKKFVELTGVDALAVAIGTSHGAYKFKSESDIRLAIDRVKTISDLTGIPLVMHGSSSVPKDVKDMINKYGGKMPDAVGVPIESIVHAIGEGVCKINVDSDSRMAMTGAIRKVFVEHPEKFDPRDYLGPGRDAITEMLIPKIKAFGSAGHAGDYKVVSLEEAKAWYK
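40 nM FBPA preincubated 10 min at RT with compound (up to 57.5 uM final), then substrate plus GAPDH/TPI/NAD/arsenate coupling and diaphorase/resazurin added. Fluorescence read after 20 min at RT, 525/598 nm.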
FMDV inh – antivirals against foot and mouth disease virus; FMDV antiviral cell-based qHTS; Potency, µM (highest dose often 57.9 µM), usual class: inhibitors; 410,000 tested, 1.2% active; calls by dose curve; tested in HEK293T cells; note: read-out not given here; nearly all actives have a fitted effect of over 45% in size
Numbers stand for hits; i = inactive; ? = inconclusive; nt = no result shown. Unless noted, calls come from the whole dose curve; as a rule, active = well fitted curve in the direction sought with a large enough effect; inconclusive = small, poorly fitted or top-dose-only effect, or another doubt; inactive = no such curve, though single readings can be large; an effect the other way counts as inactive or inconclusive.

SMILES | Marburg entry inh | HCV inhibitor | HCMV inh | LASV entry inh | Giardia FBPA inh | FMDV inh
C1=C(c2c[nH]c3ccccc23)CCNC1 | i | nt | i | nt | i | nt
CCOC(=O)c1ccc(N2C(=O)c3n[nH]c(-c4cccs4)c3C2c2cccc(OC)c2)cc1 (centres undefined) | 10µM | nt | -107 | ? | nt | ?
N=C1CCC(=N)c2c1c(O)c1ccccc1c2O | ? | i | nt | i | 6.29µM | i
O=C1NC(=O)C(=Cc2ccc(-c3ccccc3[N+](=O)[O-])o2)C(=O)N1 | ? | i | i | i | i | 35µM
O=C(C1CCCN(S(=O)(=O)c2cccc3nsnc23)C1)N1CCN(c2cccc(Cl)c2)CC1 (centres undefined) | ? | nt | -86 | ? | nt | 11µM
Cc1ccc(OCCCC(=O)Nc2ccc(S(=O)(=O)N3CCOCC3)cc2)cc1 | nt | ? | -63 | nt | nt | ?
COc1cccc(C(=O)NC(=S)Nc2cccnc2)c1 | i | ? | i | i | ? | i
Cc1cccc(-n2ncc3c(NNC(=O)c4ccccc4Cl)ncnc32)c1 | nt | nt | i | i | nt | i
O=C(CSc1nnc2c3ccccc3c3ccccc3c2n1)Nc1ccccc1F | i | i | -88 | i | ? | i
CCO[C@H]1OC(C(=O)NC2CC2)=C[C@@H](c2ccc3c(c2)OCO3)[C@@H]1CCCO | nt | i | i | nt | i | i
Cc1ccc(N(C[C@@H](O)CN(C)C)S(=O)(=O)c2ccccc2)cc1 | i | nt | nt | nt | nt | nt
Cc1nn(C)cc1C(=O)/C=C/c1ccc([N+](=O)[O-])cc1 | ? | 22µM | i | ? | i | i
CCOc1ccc(C(=O)NC(=S)Nc2cccnc2)cc1 | ? | i | i | ? | ? | i
Cc1ccc(Sc2nc(C)c([N+](=O)[O-])c(C)c2C#N)cc1 | i | i | -69.7 | i | i | i
CCOc1ccc(S(=O)(=O)/N=C(/Nc2ccc(S(N)(=O)=O)cc2)c2ccccc2)cc1 | nt | i | -103 | nt | nt | i
O=C(C(=O)c1cc(Br)ccc1O)c1cc(Br)ccc1O | ? | ? | -97 | ? | nt | i
CCN(CCCNC(=O)c1cc2c(=O)[nH]c3ccc(C)cc3c2s1)Cc1ccccc1 | 11µM | nt | -106 | ? | nt | ?
Cn1c(SCC(=O)NCCN2C(=O)CSC2=O)nc2ccccc2c1=O | i | i | i | i | i | i
C#CCOCCOCCOCCNc1nc(N2CCN(C(=O)CCCCCCCCCCNC(=O)[C@H]([C@@H](C)CC)n3cc(CCCCCN)nn3)CC2)nc(N2CCN(C(=O)CCCCCCCCCCNC(=O)[C@H](CCCCN)n3cc(CCCC(=O)O)nn3)CC2)n1 | nt | 11µM | nt | nt | nt | ?
CCCCNC(=O)CCCn1c(=O)c2ccccc2n(Cc2cccc(Cl)c2)c1=O | i | nt | i | i | nt | i
O=C(CN1C(=O)S/C(=C\c2ccccc2F)C1=O)NC1C=CS(=O)(=O)C1 (centres undefined) | nt | i | -63 | nt | i | i
Clc1ccc(CN2C3=NCCCN3c3ccccc32)cc1Cl | ? | ? | -84 | ? | i | i
CCOC(=O)c1c(C)nc2c(c(SC)nn2-c2ccccc2)c1N | ? | 10µM | i | i | nt | i
Cc1ccccc1CNC(=O)C1CCCCN1S(=O)(=O)c1ccc(F)cc1 (centres undefined) | nt | nt | i | i | nt | i
Cc1nnc(NC(=O)c2cccc(S(=O)(=O)N3CCN(C)CC3)c2)s1 | i | i | i | i | nt | i
SMILES | Marburg entry inh | HCV inhibitor | HCMV inh | LASV entry inh | Giardia FBPA inh | FMDV inh
COc1ccc(NC(=S)Nc2cccc([N+](=O)[O-])c2)cc1 | ? | i | -96.3 | i | i | i
O=S(=O)(c1ccc(Cl)cc1)N1CCN(C(=S)Nc2ccc(F)c(Cl)c2)CC1 | ? | i | -62 | ? | i | i
C=CCNc1nc(-c2cccs2)c(CC(=O)O)s1 | i | i | i | i | i | i
CCN(CC(=O)Nc1cc(Cl)ccc1C)c1ncnc2sc(C)c(C)c12 | ? | 25.1µM | -78.4 | i | i | i
c1ccc(-c2ccc(-c3nccc4ccccc34)[nH]2)cc1 | nt | nt | nt | nt | i | nt
COc1ccc(-c2cc(C(=O)Nc3sc4c(c3C#N)CCCC4)c3ccccc3n2)cc1 | ? | ? | i | i | i | i
COc1ccc(CN2C(=O)C(n3c(C)ccc3C)c3cccc(F)c32)cc1 (centres undefined) | nt | nt | i | nt | nt | nt
Cc1ccc(N(C(=O)CNC(=O)c2ccco2)C(C(=O)NCC2CCCO2)c2ccccc2)cc1C (centres undefined) | i | i | -67 | nt | nt | i
O=C(Nc1ccccc1O)c1ccccc1O | ? | i | i | ? | i | i
COc1ccc(C(=O)n2nc(N)c3cc4ccc(C)cc4nc32)cc1OC | i | nt | i | i | nt | i
C/C=C/C(=O)[C@@H](C)[C@@H](/C=C/C[Si](C)(C)C)c1ccccc1 | nt | nt | nt | nt | i | nt
CC1=C(C(=O)OCc2ccc(C)cc2)C(c2ccccc2F)CC(=O)N1 (centres undefined) | ? | nt | i | ? | nt | i
Cc1nc2ccn(Cc3ccco3)c(=O)c2cc1C(=O)NCc1ccccc1 | nt | nt | ? | ? | nt | i
COC(=O)C1=C(C)NC(C)=C(C(=O)OCCNCc2ccccc2)C1c1cccc([N+](=O)[O-])c1 (centres undefined) | nt | nt | nt | nt | i | nt
Cc1cnc(-n2ncc(C(=O)NCC3CCCN(C)C3)c2C)nc1-c1cccs1 (centres undefined) | nt | nt | nt | nt | nt | i
COc1ccc(-n2cc(-c3ccc4c(c3)OCO4)n(CC(=O)Nc3cc(Cl)ccc3C)c2=O)cc1 | ? | nt | i | i | nt | i
CCOC(=O)[C@H](C)Oc1ccc2c(C)cc(=O)oc2c1C(C)=O | i | nt | nt | nt | nt | nt
OCCN1CCN(Cc2ccc3c(c2)CN(Cc2cnc(-c4ccccc4)s2)CCO3)CC1 | nt | nt | nt | nt | nt | i
COCCn1c(-c2ccc(OC)cc2)cnc1SCC(=O)Nc1cc(C)on1 | ? | ? | -86.2 | i | i | ?
O=C(Nc1cc(Cl)cc(Cl)c1)c1ccc(F)c(S(=O)(=O)NCc2ccccc2Cl)c1 | nt | nt | -99 | i | nt | i
CCOC(=O)Cn1c(S(=O)(=O)Cc2ccc(F)cc2)nc(-c2ccccc2)c1-c1ccccc1 | 4.1µM | ? | -78 | 2.6µM | i | i
CCOC(=O)c1cnc2c(OC)cccc2c1N1CC(C)CC(C)C1 (centres undefined) | nt | 13µM | ? | nt | i | ?
Cc1ccc(OCC(=O)NC(=S)Nc2cccc(NC(=O)c3ccccc3)c2)cc1 | ? | i | i | i | i | i
Fc1cc(Br)ccc1Nc1nc2ccccc2n2nnnc12 | nt | i | -73 | nt | i | i
COc1ccccc1Cn1c(=S)[nH]c2cc(C(=O)N3CCCC3)ccc2c1=O | nt | i | i | nt | nt | i
CN1CCN(S(=O)(=O)c2ccc(NC(=O)c3cccs3)cc2)CC1 | i | i | i | i | i | i
CCc1cccc(NC(=O)Cn2c(=O)n(CC3CCC(C(=O)NCCc4ccccc4)CC3)c(=O)c3ccccc32)c1 (centres undefined) | i | nt | i | i | nt | i
COc1cc(CNCc2ccccn2)ccc1OCC(=O)NC1CCCCC1 | i | i | i | i | i | i
